Assay outcomes from PubChem BioAssay.
YB-1 expr inh = YB-1 expression inhibition. actives 0.37% (n = 30,000). delta delta Cp (YB-1 minus CDIP) (test concentration not listed). U2OS, qRT-PCR YB-1 vs CDIP delta delta Cp, 16 h; stronger effect = higher value; zero = DMSO, each unit about twofold. AID 434959;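 active means delta delta Cp rounded down to an integer at or above 3, about 3 SD of DMSO wells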;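 further: higher means less YB-1 transcript or more CDIP transcript relative to DMSO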
U2OS ROS induce = cancer cell ROS induction; actives 2% (n = 46,000); ROS induction (% of piperlongumine), % at 10 µM; AID 624156; U2OS ROS induction, H2DCF-DA fluorescence; in the data active means ROS induction above about 79%, passing the limit was not always enough;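 further: 0% = DMSO vehicle median and 100% = reference compound median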
Starred values were filed as active, the others as inactive; nt = not tested or not shown. Sampled rows, rich in hits. Any-hit rate of the full collection: about 2.1%.

SMILES	YB-1 expr inh	U2OS ROS induce
COc1cc(C(=O)NCCC(=O)N2CCN(C)CC2)cc(OC)c1OC	nt	4.0
CC(=O)N1Cc2ccccc2C[C@]2(N=C(c3ccc(OCCCO)cc3)O[C@@H]2c2ccccc2)C1=O	0.173	33.8
C=CCN1Cc2ccccc2[C@@H]2OC(c3ccc(OCCCO)cc3)=N[C@]2(CCS(=O)(=O)c2ccccc2)C1=O	0.249	51.0
O=C(CCCCCC(=O)N/N=C/c1c[nH]c2ccccc12)NO	-0.748	nt
CCCCn1c2ccccc2c2nnc(SCCN3CCOCC3)nc21	nt	155.3*
COc1cccc(C(=O)NC2CC(C)(C)NC(C)(C)C2)c1	nt	-2.0
COc1ccc([Si](C)(C)[C@@H]2[C@@H](CCO)O[C@]3(C(=O)N(Cc4ccc(NC(C)=O)cc4)c4ccccc43)[C@H]2C)cc1	-0.115	93.2*
Cc1cc(NC(=O)c2ccc3nonc3c2)on1	nt	10.6
Brc1ccccc1OCC1CCCN2CCCCC12 (stereo unspecified)	nt	2.4
COc1cccc(-c2ncc(-c3ccccc3)o2)c1	0.026	84.7*
CCNC(=S)N1N=C2c3ccccc3CCC2C1c1ccc(F)cc1 (stereo unspecified)	0.343	101.1*
COc1ccc(S(=O)(=O)Nc2ccc3c(c2)C(=O)N([C@H](C)CO)C[C@H](C)[C@@H](CN(C)Cc2ccc(Cl)c(Cl)c2)OCCCC[C@@H](C)O3)cc1	-0.828	151.0*
C[C@@H]1CN([C@H](C)CO)C(=O)c2cccc(NS(=O)(=O)c3ccc(F)cc3)c2O[C@H]1CN(C)C(=O)Nc1ccc(C(F)(F)F)cc1	-0.00163	92.0*
O=C(c1ccco1)N1N=C2c3ccccc3CCC2C1c1ccc(F)cc1 (stereo unspecified)	-0.013	85.0*
C[C@@H]1CN([C@@H](C)CO)C(=O)Cc2cc(NS(=O)(=O)c3cccs3)ccc2O[C@@H]1CN(C)Cc1ccc(-c2ccccc2)cc1	0.0386	18.4
C[C@@H]1CN([C@@H](C)CO)C(=O)c2cc(NC(=O)Nc3ccc(C(F)(F)F)cc3)ccc2O[C@H]1CN(C)C(=O)Nc1ccc(F)cc1	-0.0117	-4.2
Cc1ccc(NCC(=O)SCc2csc(Nc3ccccc3)n2)cc1	nt	-12.5
C[C@H]1CN([C@@H](C)CO)C(=O)c2cc(NC(=O)Nc3cccc4ccccc34)ccc2O[C@@H]1CN(C)C(=O)Nc1ccccc1	0.742	-11.0
CNC(=O)CSc1cn(CC(=O)N2CCC(C)CC2)c2ccccc12	nt	1.1
C=CCn1c(O)c(C2=c3ccccc3=NC2=O)sc1=S	nt	3.3
Cc1ccc(S(=O)(=O)N(C)C[C@H]2Oc3ccc(NC(=O)Cn4cnnn4)cc3CC(=O)N([C@@H](C)CO)C[C@@H]2C)cc1	-0.0731	-1.9
Cc1cc(C)c(C#N)c(SCCS(=O)(=O)c2nc3ccccc3s2)n1	nt	140.9*
CCN(CC)C(=O)Cn1cc(S(=O)(=O)CC(=O)N2CCCCC2)c2ccccc21	nt	-6.9
C[C@@H]1CN([C@H](C)CO)C(=O)Cc2cc(NS(=O)(=O)c3cccs3)ccc2O[C@H]1CN(C)Cc1ccc(-c2ccccc2)cc1	-0.296	96.5*
COCCOC(=O)N1C(=O)[C@@]2(c3cc(C#CC4=CCCCC4)ccc31)[C@H](C(=O)N1CCN(c3ncccn3)CC1)[C@H]1C(=O)O[C@H](c3ccccc3)[C@H](c3ccccc3)N1[C@@H]2c1ccccc1OCCO	-0.503	127.6*
SMILES	YB-1 expr inh	U2OS ROS induce
CCc1cccc(NC(=O)c2sc(-n3cccc3)nc2C)c1	nt	5.4
FC(F)(F)c1nnc2n1Nc1nc3ccccc3nc1S2	nt	703.6*
COC(=O)CN1C=C(C(=O)OC)C(c2ccc(Cl)cc2)C(C(=O)OC)=C1	nt	-7.4
O=C(COC(=O)C1CC(O)CN1C(=O)Oc1ccccc1)c1ccc(-c2ccccc2)cc1 (stereo unspecified)	nt	-1.8
COc1cccc(-c2cnc3c(c2)C(=O)N([C@H](C)CO)C[C@H](C)[C@H](CN(C)C(=O)Nc2cccc4ccccc24)O3)c1	0.4	93.3*
COc1ccc(C2C(C(=O)c3ccc(F)cc3)C(=O)C(=O)N2c2nnc(C)s2)cc1OC (stereo unspecified)	nt	-11.4
COc1ccc(-c2cc(-c3ccccc3)c(C#N)c(SC3CCCCC3=O)n2)cc1 (stereo unspecified)	nt	27.2
O=C(NCc1ccccc1)C1CCCN(C(=O)N2CCOc3ccccc32)C1 (stereo unspecified)	nt	-17.8
COc1cccc(-n2c(=S)sc3c(=O)n(-c4ccccc4)c(SCC4OCCO4)nc32)c1	nt	11.9
COC(=O)c1sc2nc(C)cc(C(F)(F)F)c2c1N	nt	3.8
COc1cc(/C=C/C(=O)N2CCC(C)CC2)ccc1OCc1ccccc1	nt	-0.6
O=C(CSC1=Nc2ccccc2C2=NC(Cc3ccccc3)C(=O)N12)c1ccc(F)cc1 (stereo unspecified)	nt	1.0
O=C(Nc1cccc(Cl)c1)c1ccc(CS(=O)c2ccc(Cl)cc2)o1 (stereo unspecified)	nt	-10.6
CCn1c(=N)c(S(=O)(=O)c2ccccc2)cc2c(=O)n3ccccc3nc21	nt	93.5*
NS(=O)(=O)c1ccc(S(=O)(=O)NCCc2c[nH]c3ccccc23)cc1	nt	-15.3
CCc1cccc(NC(=S)N(C)Cc2cn(C)c3ccccc23)c1	nt	27.6
CCOc1ccc(S(=O)(=O)N2CCCCC2)cc1-c1nc2c(C(C)(C)C)nn(C)c2c(=O)[nH]1	nt	169.8*
CCOC(=O)C(C)Sc1ncnc2c1nnn2-c1ccc(OC)cc1 (stereo unspecified)	nt	179.0*
COc1cc(CO)ccc1OCC(=O)Nc1ccc(C)cc1	nt	121.9*
CC(C(=O)NC1CCCC1)n1sc2ccccc2c1=O (stereo unspecified)	nt	-5.1
COCCOC(=O)N1C(=O)[C@@]2(c3ccccc31)[C@H](C(=O)N1CCN(c3ncccn3)CC1)[C@H]1C(=O)O[C@H](c3ccccc3)[C@H](c3ccccc3)N1[C@@H]2c1ccc(OCCO)cc1	0.118	105.0*
Cc1cc(C(=O)Nc2cccc3c2O[C@H](CN(C)S(=O)(=O)c2cccs2)[C@H](C)CN([C@@H](C)CO)C3=O)n(C)n1	20.1*	13.7
C/C1=C/CC/C(CO)=C\[C@H]2OC(=O)C(CN3CCCC3C(=O)O)[C@@H]2[C@@H](OC(=O)C(C)CO)C1 (stereo partly specified)	1.76	132.1*
O=C(OC1(C#CCN2CCCCC2)CCCCC1)c1ccccc1	-0.212	19.3
COc1ccc(CN(C)C[C@@H]2OCCCC[C@@H](C)Oc3ccc(NC(=O)c4ccccc4)cc3C(=O)N([C@H](C)CO)C[C@@H]2C)cc1	-0.163	146.6*
SMILES	YB-1 expr inh	U2OS ROS induce
O=C1O[C@@H](c2ccccc2)[C@@H](c2ccccc2)N2[C@@H](c3ccc(OCCO)cc3)[C@]3(C(=O)Nc4ccc(C#CCCO)cc43)[C@@H](C(=O)N3CCCCCCC3)[C@H]12	0.118	17.4
c1ccc2[nH]c(SCCSc3nc4ccccc4[nH]3)nc2c1	-0.077	3.3
O=C(CC1CCC1)Nc1ccc(Oc2ccccc2)cc1	nt	-5.6
CCc1ccc(-c2cn3c4ccccc4nc3n2CCN2CCOCC2)cc1	nt	88.6*
COc1ccccc1-c1cc(C(F)F)n2ncc(C(=O)NCc3cccnc3)c2n1	nt	115.9*
CCOC(=O)c1cnc2c(ccc3ccccc32)c1NCc1ccco1	nt	25.5
